Source: PubChem BioAssay (several laboratories)
Most compounds without a hit are left out; they make up all but 27% or so of the library.
Cav3 T inh = inhibitors of human Cav3.2 T-type calcium channel; O95180; Cav3.2-expressing cells, Fluo-4 calcium fluorescence FDSS; hits give low values; B-score at 10 µM; 4% of 100,000 active; AID 449739;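 active means single-dose well whose peak fluorescence ratio is a statistical outlier from its plate by either plate-standardised score or position-corrected B-score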
CYP2C9 act = increases human cytochrome P450 2C9 activity. activation factor at 5 µM. recombinant CYP2C9, luciferin-H conversion, luminescence; hits give high values; factor 1 = untreated enzyme, 0 = blocked. 1.4% of 96,000 active. P11712;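 active means activation factor of 2 or more for CYP2C9 at a 5 µM dose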
CYP2C19 activ = cytochrome P450 2C19 (human) activation; P33261; recombinant CYP2C19, luciferin-H EGE luminescence; hits give high values; 0 = fully inhibited enzyme, 1 = untreated enzyme; activation factor at 5 µM; 96,000 tested, under 10 active; AID 1025;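 active means activation factor of at least 2 at 5 µM in the primary screen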
Target sequence (P33261 whole entry, looked up): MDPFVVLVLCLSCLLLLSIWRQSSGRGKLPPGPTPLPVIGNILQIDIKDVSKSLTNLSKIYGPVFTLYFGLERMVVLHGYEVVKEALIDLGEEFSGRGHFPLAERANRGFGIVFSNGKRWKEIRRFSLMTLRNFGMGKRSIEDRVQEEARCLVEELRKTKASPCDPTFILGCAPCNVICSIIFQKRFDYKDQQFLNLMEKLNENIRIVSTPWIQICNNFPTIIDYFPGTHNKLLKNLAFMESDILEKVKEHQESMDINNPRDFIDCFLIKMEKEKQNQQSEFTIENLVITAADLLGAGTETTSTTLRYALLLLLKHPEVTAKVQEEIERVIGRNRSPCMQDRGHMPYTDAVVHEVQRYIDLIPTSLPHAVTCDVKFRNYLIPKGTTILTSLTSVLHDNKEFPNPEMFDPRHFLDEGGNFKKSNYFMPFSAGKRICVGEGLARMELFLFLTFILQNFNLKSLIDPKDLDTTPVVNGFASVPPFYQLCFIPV
CYP2C9 inhib = human CYP2C9 inhibition; P11712; 20% of 96,000 active; inhibition, % at 5 µM; CYP2C9 Supersomes, luciferin-H conversion, luminescence;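 active means blocking of liver enzyme CYP2C9 beyond about 50% at 5 µM, limit read from the data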
CYP2C19 inhib = human CYP2C19 inhibition. P33261. CYP2C19 Supersomes, luciferin-H EGE luminescence, 30 min. inhibition, % at 5 µM. 21% of 96,000 active;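 active means CYP2C19 inhibition above a set limit at 5 µM in the primary screen, cut at about 50% in these data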
Of the large screens only hits and unclear results are named; the others gave an inactive call.

Cc1cc2cc(CNC(=O)c3ccc(S(=O)(=O)N4CCCC4)cc3)ccc2n1C	CYP2C9 inhib 81.6
CCOC(=O)c1c(-c2cccs2)csc1NC(=O)CC(C)C	none
COc1cc(/C=N/NC(=O)/C(=C\c2ccc([N+](=O)[O-])cc2)NC(=O)c2ccccc2)cc(OC)c1O	none
COC(=O)CSc1nc2ccccc2o1	none
O=C(COc1ccc(Cl)cc1)Nc1ccc(C(=O)NCc2cccnc2)cc1	none
COCCNC(=O)Cn1cnc2c1c(=O)n(C)c(=O)n2C	Cav3 T inh -5.3
CC1C(=O)CC(c2ccco2)NC1c1ccco1 (stereo not given)	CYP2C19 inhib 69
N#CCSc1nnc(-c2cccnc2)n1-c1ccccc1	none
CO/N=C(/CNC(=O)c1cccc(Cl)c1)c1ccc(Cl)cc1	CYP2C9 inhib 68, CYP2C19 inhib 92 (no result: Cav3 T inh)
Cc1cc(NC(=O)c2ccc(N(C)S(=O)(=O)c3ccccc3)cc2)no1	none
O=C(Cn1cnc2c(cnn2-c2ccc(Cl)cc2)c1=O)NCCc1ccccc1	none
CCC1(CC)NC(=S)N(Nc2ccccc2)C1=O	none
N#Cc1c2c(c(N3CCN(c4ccccn4)CC3)n3c1nc1ccccc13)CCC2	CYP2C9 inhib 54.0, CYP2C19 inhib 58.8 (no result: Cav3 T inh)
COc1ccc(N=c2oc3cc(O)ccc3cc2C(=O)NCC2CCCO2)cc1 (stereo not given)	CYP2C9 inhib 52
NC(=O)C1CCN(C(=O)CSc2nc3c(c(-c4ccccc4)n2)CCCC3)CC1	CYP2C9 inhib 73
CCCCOC(=O)CSc1n[nH]c(=O)[nH]c1=O	none (no result: Cav3 T inh)
O=C(CCn1c(=O)[nH]c2ccsc2c1=O)N1CCc2ccccc2C1	none
CCN1C(=O)c2cccc3c(S(=O)(=O)NCc4ccco4)ccc1c23	none (no result: CYP2C9 act, CYP2C19 activ, CYP2C9 inhib, CYP2C19 inhib)
CC(=O)Nc1ccc(-c2csc(NC(=O)c3ccc(C)o3)n2)cc1	CYP2C19 inhib 52.3
O=C(CN1CCN(c2ccccc2)CC1)Nc1ccccc1C(F)(F)F	none
COc1ccc(CN2CCN(S(=O)(=O)c3ccc(C)cc3)CC2)cc1Br	none
CNCc1cc2ccc(C)cc2[nH]c1=O	none
Cc1ccc2nc(CSc3nnc(Cc4cccs4)n3C3CCCCC3)cc(=O)n2c1	CYP2C9 inhib 52.0, CYP2C19 inhib 71.1
c1ccc(-c2nnc(SCc3nc4ccccc4[nH]3)n2Cc2ccco2)cc1	CYP2C9 inhib 59
COc1ccc(NC(=O)CCCn2c(=O)[nH]c3ccccc3c2=O)cc1	CYP2C9 inhib 89, CYP2C19 inhib 53
CCCCC(=O)Nc1cccc(NC(=O)c2ccc3c(c2)OCO3)c1	none
COc1ccc(C(=O)/C=C/c2ccccc2C(F)(F)F)cc1	none
Cc1cccc(Oc2coc3cc(OC(=O)c4cc5ccccc5oc4=O)ccc3c2=O)c1	CYP2C9 act 2.1
COc1ccccc1NC(=O)C1=C(C)Nc2nc(-c3ccccc3)nn2C1c1ccccn1 (stereo not given)	Cav3 T inh -7.6
COC(=O)c1ccccc1NC(=O)CN(c1cc(OC)ccc1OC)S(C)(=O)=O	CYP2C9 inhib 98, CYP2C19 inhib 91
O=C(NCCCn1ccnc1)c1ccc(Br)o1	CYP2C19 inhib 59
COc1cccc(SCc2noc(C(=O)NCCCN3CCOCC3)c2C(=O)NCCCN2CCOCC2)c1	none (no result: CYP2C9 act, CYP2C19 activ, CYP2C9 inhib, CYP2C19 inhib)
Cc1cc(NC(=O)CCCSc2nc(-c3ccco3)cc(C(F)(F)F)n2)n(-c2ccccc2)n1	Cav3 T inh -4.3 (no result: CYP2C9 act, CYP2C19 activ, CYP2C9 inhib, CYP2C19 inhib)
O=C(Nc1c(C(=O)O)oc2ccc(Br)cc12)c1ccccc1	none
COC(=O)C1=C(C)NC(C)=C(C(=O)OC)C1c1ccc(N(C)C)cc1	CYP2C9 inhib 70, CYP2C19 inhib 84
COc1ccc(Nc2oc(COc3ccc(OC)cc3)nc2C#N)cc1	none (no result: CYP2C9 act, CYP2C19 activ, CYP2C9 inhib, CYP2C19 inhib)
COCc1nnc(NC(=O)c2sc3ccccc3c2Cl)s1	none
CCOC(=O)C(=CNc1ccccc1C)C(=O)OCC	none
Cc1cccc(NCCNc2cccc(C)c2)c1	none
Oc1ccccc1-c1nc(NCC2CCCO2)c2ccccc2n1 (stereo not given)	none
Cc1nnc(N2CCOCC2)c2ccccc12	none
CCN(CC)C(=O)CSc1nc2ccccc2c(=O)n1CCC(=O)NCc1ccc(F)cc1	CYP2C9 inhib 92, CYP2C19 inhib 57
O=C(C1CC1)N1CCN(C(c2ccccc2)c2ccccc2)CC1	CYP2C9 inhib 69, CYP2C19 inhib 93
CCNc1nc(SC(C)C(=O)OC)nc(N2CCOCC2)n1 (stereo not given)	none
COc1ccc([C@H]2Oc3cc(O)cc(O)c3C(=O)C2[C@@H]2C(=O)c3c(O)cc(O)cc3O[C@@H]2c2ccc(OC)cc2)cc1 (stereo not given in full)	none (no result: CYP2C9 act, CYP2C19 activ, CYP2C9 inhib, CYP2C19 inhib)
Cc1cc(=S)cc(C)n1CCCn1ccnc1	none
COC(=O)/C(=C\Nc1cccc(Cl)c1C)c1ncc(C(F)(F)F)cc1Cl	none (no result: Cav3 T inh)
COc1ccc(C(=O)c2ccc(CC#N)s2)cc1	CYP2C19 inhib 56.2 (no result: Cav3 T inh)
CCCCC(CC)CNC(=O)c1ccc2c(c1)OCO2 (stereo not given)	none
COc1cc(-c2nnc(SCC(=O)OC3CCCCC3)o2)cc(OC)c1OC	none
CC1(C)C=Cc2cc(-c3coc4cc(O)cc(O)c4c3=O)cc(O)c2O1	none (no result: CYP2C9 act, CYP2C19 activ, CYP2C9 inhib, CYP2C19 inhib)
COCCn1nnnc1C(c1ccc2ncccc2c1)N1CCc2ccccc21 (stereo not given)	CYP2C9 inhib 80.4, CYP2C19 inhib 93.5
COc1ccc(F)c(C2C(C#N)=C(N)Oc3n[nH]c(C(C)(C)C)c32)c1 (stereo not given)	CYP2C19 inhib 70
CCOC(=O)c1ccc(NC(=O)Cn2nnc3ccccc32)cc1	none
NC1=NC(c2ccc(F)cc2)n2c(nc3ccccc32)N1 (stereo not given)	CYP2C19 inhib 67.3
CC(=O)Nc1ccc(NC(=O)C2CC(=O)N=C(N)S2)cc1 (stereo not given)	none (no result: Cav3 T inh)
CSc1nsc(NC(=O)Cc2ccccc2)n1	CYP2C19 inhib 65
COc1cc(OC)cc(C(=O)N[C@H](C(=O)NC23CC4CC(CC(C4)C2)C3)C(C)C)c1	none
Cc1ccc(S(=O)(=O)c2c(C)cc(C)nc2Cl)c(C)c1	CYP2C19 inhib 100 (no result: Cav3 T inh)
Cc1nn(C(=O)c2ccco2)c(C)c1Sc1ccccc1	none
Cn1ncc(C#N)c1/N=C/N(Cc1ccccc1)Cc1ccccc1	Cav3 T inh -8.4, CYP2C9 inhib 99, CYP2C19 inhib 95
C/C(Cl)=C/Cn1c(SCc2ccc(Cl)cc2)nc2c1c(=O)[nH]c(=O)n2C	none
O=C(CSc1nnnn1C1CCCCC1)N1c2ccccc2Sc2ccccc21	Cav3 T inh -6
CCN(CC)CC#CCC(C)(c1ccccc1)c1ccccc1	CYP2C9 inhib 71.6, CYP2C19 inhib 93.6
Cc1nccn1CC(=O)O	none
Cc1cc(C)nc(SCCC(=O)Nc2cccc3ccccc23)n1	CYP2C9 act 2.5
